{"source": "PubChem BioAssay AID677", "about": "(Vanderbilt High Throughput Screening Facility, 2007)", "note": "The campaign covered roughly 1,700 compounds. About 720 (42%) were called active. The set was probably picked from earlier hits. Not all results are given here. A number with no mark means an inactive call.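 The calls were made as follows: active = calcium response below the same-plate mean of wells given acetylcholine alone at its 80%-effect dose, minus 3 SD; inactive = the rest.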"}
{"biological_target": "Muscarinic acetylcholine receptor M1 (Rattus norvegicus) (UniProt P08482)", "sequence (P08482 whole entry, looked up)": "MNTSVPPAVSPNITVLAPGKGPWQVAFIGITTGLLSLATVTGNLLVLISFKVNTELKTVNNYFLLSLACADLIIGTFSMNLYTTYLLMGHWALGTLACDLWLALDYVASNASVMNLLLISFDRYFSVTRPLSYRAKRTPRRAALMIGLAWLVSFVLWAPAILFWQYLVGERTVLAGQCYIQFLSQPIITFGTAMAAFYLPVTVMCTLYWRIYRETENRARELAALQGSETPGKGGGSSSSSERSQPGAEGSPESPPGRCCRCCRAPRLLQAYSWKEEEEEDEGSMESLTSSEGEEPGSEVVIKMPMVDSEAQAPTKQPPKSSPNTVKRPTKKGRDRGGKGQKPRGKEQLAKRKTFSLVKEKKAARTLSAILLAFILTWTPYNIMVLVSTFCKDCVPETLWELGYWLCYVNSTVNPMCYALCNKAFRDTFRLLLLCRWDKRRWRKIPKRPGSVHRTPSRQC", "assay": "rat M1 muscarinic receptor antagonists, confirmation, CHO cells, Fluo-4 calcium, duplicate (AID 677);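 also: raw fluorescence intensity difference in arbitrary instrument units and not normalized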", "conditions": "ACh EC80 antagonism, at 10 µM, stronger effect = lower value"}
{"compound": "COc1ccc(C2NCc3ccc4c(c3-n3cccc32)OCO4)cc1OC", "note": "(stereo not given)", "calcium response (max-min fluorescence)": "455 (active)"}
{"compound": "COc1ccc(CN2CCN(c3ccccc3F)CC2)c(OC)c1", "calcium response (max-min fluorescence)": 547}
{"compound": "CCOC(=O)C1SC2(C(F)(F)C(F)F)CC1(O)c1c(c(OC)c3occc3c1OC)O2", "note": "(stereo not given)", "calcium response (max-min fluorescence)": 516}
{"compound": "CC[N+]1(C)CCCC(OC(=O)C(O)(c2ccccc2)c2ccccc2)C1", "note": "(stereo not given)", "calcium response (max-min fluorescence)": "17.5 (active)"}
{"compound": "Fc1ccc(N2CCN(Cc3ccc4c(c3)OCO4)CC2)cc1", "calcium response (max-min fluorescence)": 588}
